ATXN viability – viability counter-screen for ATXN expression inhibitors. S2 cells (HEK-293 line with an ATXN2-luciferase reporter) viability, CellTiter-Fluor protease fluorescence, 24 h. Potency, µM (titrated, usually from 56.7 µM), most hits filed as cytotoxic. actives 0.49% (n = 400,000). AID 651635; note: nearly all actives have a fitted effect of over 40% in size
HT1080-NT tox – kills 2HG-producing HT-1080-NT fibrosarcoma cells | HT-1080-NT fibrosarcoma viability, CellTiter-Glo ATP luminescence, 48 h | Potency, µM (series often up to 46.1 µM), for inactives: at the top dose activity, negative = less viability, most hits filed as cytotoxic | actives 1.6% (n = 360,000) | AID 686970;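 note: NT is the 2HG producing partner of a matched IDH1 knockdown line; 0% = DMSO-treated cells and -100% = media-only wells without cells; nearly all actives have a fitted effect of over 55% in size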
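A 48-hour cytotoxicity screen used HT-1080-NT cells plated 2 hours before compound delivery. ATP-based CellTiter-Glo luminescence measured viability, normalized to DMSO and no-cell controls.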
ATXN2 expr inh – ATXN2 expression inhibition; HEK-293 ATXN2-luciferase reporter, luminescence, 24 h; Potency, µM (titrated, usually from 57 µM), for the others: top-dose activity change, negative = inhibition, hits mostly inhibitors; actives 0.72% (n = 360,000); note: % is set by controls: 0 for no effect and ±100 for the full control effect; nearly all actives have a fitted effect of over 55% in size
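qHTS (up to 57 uM final) was run with 24 h compound exposure of reporter cells at 37 °C. Each well was multiplexed: SteadyGlo luminescence measured ATXN2-luciferase expression after a fluorogenic Gly-Phe-AFC viability readout (25 uM final).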
HepG2 viability – counter-screen for TGF-b inhibitors: cytotoxicity in HepG2 cells. HepG2 CAGA-GFP viability, ATP luminescence, 18 h. Potency, µM (titrated, usually from 46.1 µM), inactives show at the highest dose activity change, negative = cytotoxicity, hits mostly cytotoxic. actives 0.76% (n = 410,000). AID 588856
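CellTiter-Glo luminescence gave cytotoxicity after 18 hours at 37 degrees C. The cells were HepG2 CAGA-GFP in 1% FBS DMEM, stimulated with 500 pg/mL TGF-beta after compound addition. %Activity was normalised to no-cell wells (complete cell-killing) and DMSO (no toxicity), and curves were fitted and classified.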
TGFb inhibitor – TGF-b pathway inhibition | HepG2 CAGA-GFP TGF-b/SMAD3 reporter, GFP fluorescence, 18 h; TGF-beta stimulated, 500 pg/mL final | Potency, µM (top dose mostly 46.1 µM), inactives show at the top dose activity, negative = inhibition, actives largely listed as inhibitors | AID 588855 | actives 1.2% (n = 410,000); note: % is set by controls: 0 for no effect and ±100 for the full control effect; nearly all actives have a fitted effect of over 65% in size
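Inhibition was scored as loss of TGF-beta-induced (500 pg/mL final, 18 hours, 37 degrees C) GFP in HEPG2 cells carrying a CAGA-GFP reporter, in DMEM with 1% FBS. Well GFP was summed per cell; Activity was normalised to unstimulated and stimulated DMSO wells, then concentration-response fitting.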
HT1080 IDH1KD tx – toxicity to HT-1080 IDH1 knockdown cells (counter line); actives 2% (n = 360,000); HT-1080 IDH1 knockdown viability, ATP luminescence, 48 h; Potency, µM (highest dose often 46.1 µM), inactives show top-dose activity, negative = toxicity, hits mostly cytotoxic;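 note: 0% = DMSO wells and -100% = cell-free medium wells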
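CellTiter-Glo luminescence after 48 h compound exposure at 37 degrees C of IDH1-knockdown HT-1080 cells in 5% FBS RPMI. %Activity scaled between DMSO wells and cell-free media wells, with curves fitted and assigned curve classes.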
Starred values were filed as active, the others as inactive; i = inactive; ? = inconclusive; . = no result given; [ ] = another dose, or the depositor's remark. The list is not random: actives were taken first. Their share in the collection is about 3.8%. Calls come from the whole dose curve; as a rule, active = well fitted curve in the direction sought with a large enough effect; inconclusive = small, poorly fitted or top-dose-only effect, or another doubt; inactive = no such curve, though single readings can be large; an effect the other way counts as inactive or inconclusive. Potency is the fitted concentration of half-maximal effect.

SMILES	ATXN viability	HT1080-NT tox	ATXN2 expr inh	HepG2 viability	TGFb inhibitor	HT1080 IDH1KD tx
C[N+](C)(C)CC(O)CC(=O)[O-] (stereo not drawn)	i	.	14%	.	.	.
O=C(/C(=N\Nc1ccc(Br)cc1)Sc1nnnn1-c1ccccc1)c1ccccc1	i	0%	-4%	-28%	-1%	-3%
Nc1c(C(O)(C(F)(F)F)C(F)(F)F)cc(C(O)(C(F)(F)F)C(F)(F)F)c2ccccc12	?	21µM*	?	18µM*	11µM*	23µM*
O=C(O)c1ccc(/C=N/NC(=O)c2ccc3c(c2)OCCO3)cc1	i	-2%	.	-13%	1%	6%
CSc1cccc(NC(=S)N(CCCN2CCCC2)Cc2cccs2)c1	i	?	-13%	-1%	-7%	?
Cc1ccc(Cl)cc1NC(=O)Cn1c(=O)n(CCCS(=O)(=O)C2CCCCC2)c(=O)c2ccccc21	i	.	0%	-2%	-23%	.
CC(=O)N1CCN(CC(=O)Nc2ccc(C)c(S(=O)(=O)N(C)C)c2)CC1	i	23%	-12%	-4%	-2%	19%
c1ccc(COc2cccc(-c3cc4nc(NCCOc5ccccc5)ccn4n3)c2)cc1	i	?	5%	-29%	?	?
Cc1[nH]c2ccccc2c1/C=N/NC(=O)c1cccc(S(=O)(=O)Nc2cccc(C(F)(F)F)c2)c1	i	-13%	.	-12%	10µM*	-16%
Cc1cccc(CSC(Nc2ccc(F)cc2)=C(C#N)C#N)c1	i	?	?	-28%	5µM*	-24%
CC(C)C[C@H]1CN=C(Nc2ccccc2)N1CC1CCC(C(C)(C)C)CC1 (stereo partly drawn)	22µM*	-8%	?	-109%	?	?
Cc1ccc2nc(-c3ccccc3)nn2c1	i	-23%	3.2µM*	-27%	25%	-30%
O=S(=O)(Nc1cccc2cccnc12)c1ccc(S(=O)(=O)N2CCCC2)cc1	i	2µM*	?	-28%	?	1.3µM*
Cc1nn(-c2ccccc2)c(C)c1/C=N/NC(=O)c1cc(C(C)(C)C)[nH]n1	i	-6%	1%	-8%	-10%	-9%
Nc1nc[nH]c(=O)c1N	.	.	.	6%	18%	.
O=C(O)c1ccc(Nc2cc(Cl)c3nonc3c2[N+](=O)[O-])cc1	?	2%	-22%	2%	1%	6%
CCc1ccc(CCC(=O)Nc2sc3c(c2C#N)CCCC3)o1	?	4µM*	1%	-1%	-35%	4.5µM*
CN[C@@H](C)C(=O)N[C@H]1CN(C(=O)CC(C)C)CC[C@H]2CC[C@@H](C(=O)NC(c3ccccc3)c3ccccc3)N2C1=O	.	.	-3%	.	.	.
CCc1ccc(C(=O)NNc2ccccc2F)cc1	i	?	-33%	17%	0%	?
COc1cc(/C=N\NC(=O)c2ccccc2F)ccc1Oc1ccc([N+](=O)[O-])cn1	?	21µM*	?	3%	-25%	7.3µM*
CCOc1ccc(CCNC(=O)NCc2noc3ccc(C)cc23)cc1	i	.	-2%	-22%	-17%	.
COc1ccc(NC(=O)/C(Cl)=C(/Cl)S(=O)(=O)Cc2ccc(C)cc2)cn1	8.9µM*	23µM*	7.1µM*	5.6µM*	?	8.2µM*
Cn1c(=O)c([N+](=O)[O-])c(Cl)c2ccccc21	.	5.8µM*	?	-64%	?	5.8µM*
COc1ccc(COc2cc(-c3cccc(OC)c3)nc3ccc(NC(=O)c4ccc(OC)cc4)cc23)cc1	?	5.2µM*	-13%	18%	?	4.6µM*
O=C(CC(=O)c1cc(Cl)ccc1O)c1ccccc1	i	?	?	11µM*	?	?
SMILES	ATXN viability	HT1080-NT tox	ATXN2 expr inh	HepG2 viability	TGFb inhibitor	HT1080 IDH1KD tx
O=C(NC(NC(=S)Nc1ccc(Cl)cc1Cl)C(Cl)(Cl)Cl)c1cccc([N+](=O)[O-])c1 (stereo not drawn)	?	?	?	13µM*	?	?
COc1ccc2nc(C)cc(N/N=C/c3cccc(OC)c3O)c2c1	.	?	?	-101%	?	16µM*
CC(=O)Nc1cccc(-n2c(=O)n(C3CC3)c(=O)c3c(Nc4ccc(I)cc4F)n(C)c(=O)c(C)c32)c1	.	.	-6%	.	.	.
CCCCCc1ccc(OCCCC[n+]2ccccc2)c(CCCCC)c1	?	23µM*	14µM*	-157%	?	8.2µM*
C=CCCC(=O)Nc1nc(C)c(-c2csc(Nc3cc(OC)ccc3OC)n2)s1	i	7.3µM*	-36%	0%	?	7.3µM*
O=C(N/N=C/c1ccc(-c2cccc(C(F)(F)F)c2)o1)c1ccccc1Br	?	-19%	-16%	-15%	20µM*	?
CNC(=S)NNC(=O)c1sc2cc(C(F)(F)F)cnc2c1-c1ccccn1	i	13%	-3%	2.5µM*	0%	6%
O=c1[nH][nH]c2c1[C@H](CCc1cccc(Cl)c1)O[C@H](C1CCCC1)C2	?	?	-14%	.	.	7.3µM*
COc1cc(/C=C/C(=O)c2cccc([N+](=O)[O-])c2)cc(OC)c1OC	?	?	0%	-100%	?	?
CCN1/C(=C/C=C/c2sc3ccccc3[n+]2CC)Sc2ccccc21	11µM*	1.6µM*	7.1µM*	-32%	?	1.5µM*
COc1cc(OC)c(OC)cc1/C=c1\[nH]c(=O)/c(=C/c2cc(OC)c(OC)cc2OC)[nH]c1=O	.	.	.	-24%	?	.
CSc1ccc(C2C(C#N)=C(N)Oc3cc4c(cc32)OCO4)cc1 (stereo not drawn)	i	18µM*	-37%	-39%	13µM*	?
Cc1noc(C)c1CSc1nc2[nH]ncc2c(=O)n1-c1ccccc1	?	?	26%	-26%	11%	0.52µM*
CC(C)(C)[N+]([O-])=Cc1ccc(S(=O)(=O)O)cc1S(=O)(=O)O	.	.	13%	.	.	.
Cc1ccc(-c2cc(C3C4C=CCC(C)C4C(=O)N3Cc3ccccc3)ccc2F)cc1 (stereo not drawn)	.	.	.	-13%	-17%	.
CCOc1ccc(NC(=O)C2CCCN(c3nnc(-n4c(C)ccc4C)s3)C2)cc1 (stereo not drawn)	.	.	.	-14%	.	.
Cc1nnc(N/N=C/c2ccc(Br)cc2)n1N	i	?	-29%	16µM*	?	23µM*
O=C(N/N=C/c1ccc(F)cc1)c1sccc1OCc1ccc(F)cc1	?	13µM*	9%	-28%	-7%	16µM*
O=[N+]([O-])c1cc(C(F)(F)F)cc([N+](=O)[O-])c1NCCNC(=S)Nc1cccc(F)c1	?	-24%	?	-126%	11µM*	-22%

Screening results: PubChem BioAssay, National Center for Advancing Translational Sciences (NCATS)
